From the supplement of paper PMC10849652
Targets with a hit are over-represented here; the source holds about 8,800 in all. About 0.5% of all pairs of compound and target were hits.

Tests used:
Assay in all cases: log2 fold change, soluble protein after heating vs DMSO (PISA); higher = thermal stabilisation; K562 lysate, 10 uM; active = over 0.2 and 3.5 SD of the protein, either way, in both replicates (recomputed)
nilotinib = compound: Cc1cn(-c2cc(NC(=O)c3ccc(C)c(Nc4nccc(-c5cccnc5)n4)c3)cc(C(F)(F)F)c2)cn1 [nilotinib]
Procedure, shortened: (§1)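 K562 pellets were dounce-homogenised in PBS pH 7.4 containing 1 mM MgCl2, and the crude extract, at 1 mg/mL protein, was exposed to 10 μM compound for 30 min. Aliquots were heated for 3 min across 48°C-58°C, pooled, brought to 0.5% NP-40 at 4°C and spun at 21,000xg for 90 min, with the supernatant taken as soluble protein. TMTpro 16plex LC-MS/MS with equalised channel sums quantified that protein. Values are log-two fold changes in thermal stability relative to solvent controls, taken from duplicates.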

[1] = compound: Cc1nc(Nc2n[nH]c3c2CN(C(=O)N[C@H](CN(C)C)c2ccccc2)C3(C)C)c2sccc2n1
Procedure, shortened: as §1

dasatinib = compound: Cc1nc(Nc2ncc(C(=O)Nc3c(C)cccc3Cl)s2)cc(N2CCN(CCO)CC2)n1 [dasatinib]
Procedure, shortened: as §1

[2] = compound: Cc1ncc(-c2ccnc(Nc3ccc(S(C)(=O)=O)cc3)n2)n1C(C)C
Procedure, shortened: as §1

[3] = compound: Cn1cc(-c2ccc3c(c2)CCN3C(=O)Cc2cccc(C(F)(F)F)c2)c2c(N)ncnc21
Procedure, shortened: as §1

quisinostat = compound: Cn1cc(CNCC2CCN(c3ncc(C(=O)NO)cn3)CC2)c2ccccc21 [quisinostat]
Procedure, shortened: as §1

tipifarnib = compound: Cn1cncc1[C@@](N)(c1ccc(Cl)cc1)c1ccc2c(c1)c(-c1cccc(Cl)c1)cc(=O)n2C [tipifarnib]
Procedure, shortened: as §1

[4] = compound: NC(=O)Nc1cc(-c2cccc(F)c2)sc1C(=O)N[C@H]1CCCNC1
Procedure, shortened: as §1

[5] = compound: NC(=O)c1cnc(N[C@@H]2CCCC[C@@H]2N)nc1Nc1cccc(-n2nccn2)c1
Procedure, shortened: as §1

[6] = compound: NC1(c2ccc(-c3nc4ccn5c(=O)[nH]nc5c4cc3-c3ccccc3)cc2)CCC1
Procedure, shortened: as §1

[7] = compound: NCC(=O)Nc1ccc(-n2nc(C(F)(F)F)cc2-c2ccc3c(ccc4ccccc43)c2)cc1
Procedure, shortened: as §1

vorinostat = compound: O=C(CCCCCCC(=O)Nc1ccccc1)NO [vorinostat]
Procedure, shortened: as §1

silmitasertib = compound: O=C(O)c1ccc2c(c1)nc(Nc1cccc(Cl)c1)c1ccncc12 [silmitasertib]
Procedure, shortened: as §1

[8] = compound: O=C1NC(=O)C(c2cnc3ccccn23)=C1c1cn2c3c(cc(F)cc13)CN(C(=O)N1CCCCC1)CC2
Procedure, shortened: as §1

entospletinib = compound: c1cn2cc(-c3ccc4cn[nH]c4c3)nc(Nc3ccc(N4CCOCC4)cc3)c2n1 [entospletinib]
Procedure, shortened: as §1

Measured: log2 fold change

NCAPH (UniProt Q15003)
UniProt Q15003, sequence (Q15003 whole entry, looked up): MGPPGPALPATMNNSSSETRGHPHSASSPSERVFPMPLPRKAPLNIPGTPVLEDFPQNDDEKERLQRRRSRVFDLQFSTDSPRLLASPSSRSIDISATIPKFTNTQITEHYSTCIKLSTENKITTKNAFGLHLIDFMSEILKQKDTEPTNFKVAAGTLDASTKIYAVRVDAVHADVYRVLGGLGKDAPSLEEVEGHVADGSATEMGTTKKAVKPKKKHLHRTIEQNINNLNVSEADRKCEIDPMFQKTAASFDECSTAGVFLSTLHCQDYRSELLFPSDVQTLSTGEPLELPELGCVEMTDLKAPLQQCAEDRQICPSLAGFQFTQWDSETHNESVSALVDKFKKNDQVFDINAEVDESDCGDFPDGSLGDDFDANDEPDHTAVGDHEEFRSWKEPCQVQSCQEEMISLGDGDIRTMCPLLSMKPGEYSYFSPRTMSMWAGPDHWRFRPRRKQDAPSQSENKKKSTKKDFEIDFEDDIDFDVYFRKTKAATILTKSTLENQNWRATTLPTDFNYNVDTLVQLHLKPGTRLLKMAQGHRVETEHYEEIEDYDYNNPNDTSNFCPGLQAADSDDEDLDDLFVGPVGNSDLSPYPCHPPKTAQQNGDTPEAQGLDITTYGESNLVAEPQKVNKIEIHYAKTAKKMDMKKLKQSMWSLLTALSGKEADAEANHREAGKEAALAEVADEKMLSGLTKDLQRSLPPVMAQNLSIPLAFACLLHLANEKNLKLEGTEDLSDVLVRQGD
inactive: nilotinib -0.033 | [1] 0 | dasatinib -0.03 | [2] -0.017 | [3] -0.017 | quisinostat 0.005 | tipifarnib 0.023 | [4] 0.013 | [5] 0.006 | [6] -0.017 | [7] -0.031 | silmitasertib 0.009 | [8] -0.01 | entospletinib -0.004
active: vorinostat -0.33

NEBL isoform 2 (UniProt O76041)
inactive: nilotinib -0.022 | [1] -0.001 | dasatinib -0.029 | [2] 0.015 | [3] -0.072 | quisinostat 0.012 | tipifarnib -0.021 | [4] -0.017 | [5] -0.027 | [6] -0.007 | [7] -0.019 | vorinostat 0.146 | silmitasertib -0.019 | [8] -0.016 | entospletinib -0.01

MXRA7 (UniProt P84157)
inactive: nilotinib -0.307 | [1] 0 | dasatinib 0.03 | [2] -0.202 | [3] -0.034 | quisinostat -0.069 | tipifarnib -0.006 | [4] 0.1 | [5] -0.078 | [6] -0.003 | [7] 0.118 | vorinostat 0.262 | silmitasertib -0.102 | [8] 0.099 | entospletinib 0.021

MYO1C (UniProt O00159)
UniProt O00159, sequence (O00159 whole entry, looked up): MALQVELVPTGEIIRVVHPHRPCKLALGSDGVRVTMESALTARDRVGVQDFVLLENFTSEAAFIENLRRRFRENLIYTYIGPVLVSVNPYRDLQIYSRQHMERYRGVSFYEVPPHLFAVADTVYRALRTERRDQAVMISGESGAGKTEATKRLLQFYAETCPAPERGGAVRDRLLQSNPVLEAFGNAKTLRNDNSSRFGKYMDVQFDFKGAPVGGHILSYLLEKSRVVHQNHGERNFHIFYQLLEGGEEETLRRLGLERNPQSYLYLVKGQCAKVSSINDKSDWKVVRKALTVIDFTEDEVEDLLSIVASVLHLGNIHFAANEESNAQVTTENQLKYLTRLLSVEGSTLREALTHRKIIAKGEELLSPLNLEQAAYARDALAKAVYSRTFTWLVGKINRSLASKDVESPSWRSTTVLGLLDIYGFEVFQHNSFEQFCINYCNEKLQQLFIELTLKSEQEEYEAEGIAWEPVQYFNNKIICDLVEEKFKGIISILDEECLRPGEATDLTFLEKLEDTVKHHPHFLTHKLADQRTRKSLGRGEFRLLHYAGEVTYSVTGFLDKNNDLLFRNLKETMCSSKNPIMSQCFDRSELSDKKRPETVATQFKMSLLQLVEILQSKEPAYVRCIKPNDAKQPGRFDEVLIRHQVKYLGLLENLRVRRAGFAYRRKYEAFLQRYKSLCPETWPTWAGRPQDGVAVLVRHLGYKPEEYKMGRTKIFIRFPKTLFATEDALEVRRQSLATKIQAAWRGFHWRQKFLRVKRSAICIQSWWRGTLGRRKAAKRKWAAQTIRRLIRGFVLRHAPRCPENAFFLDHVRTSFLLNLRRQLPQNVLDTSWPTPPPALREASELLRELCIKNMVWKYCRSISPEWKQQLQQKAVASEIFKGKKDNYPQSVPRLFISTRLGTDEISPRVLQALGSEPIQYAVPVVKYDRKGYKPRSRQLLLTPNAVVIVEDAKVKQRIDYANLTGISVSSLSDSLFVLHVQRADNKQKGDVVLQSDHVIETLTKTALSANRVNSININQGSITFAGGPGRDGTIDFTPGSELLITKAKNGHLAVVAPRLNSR
inactive: nilotinib 0.019 | [1] -0.013 | dasatinib 0.112 | [2] 0.005 | [3] -0.038 | quisinostat -0.052 | tipifarnib 0.019 | [4] -0.082 | [5] 0 | [6] -0.087 | [7] -0.017 | vorinostat -0.171 | silmitasertib 0.015 | [8] 0.11 | entospletinib 0.033

OGT (UniProt O15294)
inactive: nilotinib 0.018 | [1] 0.01 | dasatinib -0.027 | [2] -0.002 | [3] 0.041 | quisinostat -0.067 | tipifarnib -0.012 | [4] 0.026 | [5] 0.009 | [6] -0.023 | [7] 0.002 | silmitasertib 0.035 | [8] 0.045 | entospletinib 0.021
active: vorinostat -0.42

MRPS31 (UniProt Q92665)
inactive: nilotinib -0.005 | [1] -0.002 | dasatinib -0.034 | [2] 0.034 | [3] 0.002 | quisinostat -0.046 | tipifarnib 0.015 | [4] 0.022 | [5] -0.026 | [6] -0.014 | [7] 0.058 | vorinostat 0.021 | silmitasertib -0.046 | [8] -0.001 | entospletinib 0

NCAPG (UniProt Q9BPX3)
active: vorinostat -0.283
inactive: nilotinib 0.01 | [1] 0.002 | dasatinib -0.062 | [2] 0 | [3] 0.007 | quisinostat -0.08 | tipifarnib 0 | [4] 0.012 | [5] -0.004 | [6] -0.019 | [7] -0.001 | silmitasertib 0.029 | [8] -0.003 | entospletinib -0.002

NOA1 (UniProt Q8NC60)
active: vorinostat -0.411
inactive: nilotinib -0.041 | [1] -0.012 | dasatinib -0.05 | [2] -0.011 | [3] -0.036 | quisinostat -0.089 | tipifarnib -0.027 | [4] 0.059 | [5] 0.04 | [6] -0.001 | [7] 0.065 | silmitasertib 0.049 | [8] 0.048 | entospletinib -0.008

PAXBP1 (UniProt Q9Y5B6)
inactive: nilotinib -0.014 | [1] 0.012 | dasatinib -0.046 | [2] 0.011 | [3] 0.024 | quisinostat -0.041 | tipifarnib -0.008 | [4] 0.031 | [5] 0.023 | [6] -0.006 | [7] 0.02 | vorinostat -0.146 | silmitasertib -0.019 | [8] -0.02 | entospletinib -0.043

PANK1 (UniProt Q8TE04)
inactive: nilotinib -0.005 | [1] 0.014 | dasatinib -0.028 | [2] -0.05 | [3] 0.053 | quisinostat -0.039 | tipifarnib 0.079 | [4] 0.062 | [5] -0.007 | [6] 0.062 | [7] 0.01 | vorinostat -0.084 | silmitasertib 0.004 | [8] -0.039 | entospletinib 0.08

MTCH2 (UniProt Q9Y6C9)
UniProt Q9Y6C9, sequence (Q9Y6C9 whole entry, looked up): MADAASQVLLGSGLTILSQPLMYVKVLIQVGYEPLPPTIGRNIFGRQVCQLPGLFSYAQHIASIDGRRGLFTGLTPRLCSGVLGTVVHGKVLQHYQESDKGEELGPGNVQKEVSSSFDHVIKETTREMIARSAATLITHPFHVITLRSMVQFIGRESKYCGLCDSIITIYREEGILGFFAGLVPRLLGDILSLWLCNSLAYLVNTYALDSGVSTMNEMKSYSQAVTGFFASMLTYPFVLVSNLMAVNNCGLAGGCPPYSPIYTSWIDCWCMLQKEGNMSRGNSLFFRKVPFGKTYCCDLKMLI
active: vorinostat -0.432
inactive: nilotinib 0.044 | [1] -0.005 | dasatinib 0 | [2] -0.014 | [3] -0.024 | quisinostat -0.104 | tipifarnib 0.018 | [4] 0 | [5] -0.027 | [6] 0.001 | [7] -0.016 | silmitasertib -0.001 | [8] -0.075 | entospletinib 0.026

NUP160 (UniProt Q12769)
UniProt Q12769, sequence (Q12769 whole entry, looked up): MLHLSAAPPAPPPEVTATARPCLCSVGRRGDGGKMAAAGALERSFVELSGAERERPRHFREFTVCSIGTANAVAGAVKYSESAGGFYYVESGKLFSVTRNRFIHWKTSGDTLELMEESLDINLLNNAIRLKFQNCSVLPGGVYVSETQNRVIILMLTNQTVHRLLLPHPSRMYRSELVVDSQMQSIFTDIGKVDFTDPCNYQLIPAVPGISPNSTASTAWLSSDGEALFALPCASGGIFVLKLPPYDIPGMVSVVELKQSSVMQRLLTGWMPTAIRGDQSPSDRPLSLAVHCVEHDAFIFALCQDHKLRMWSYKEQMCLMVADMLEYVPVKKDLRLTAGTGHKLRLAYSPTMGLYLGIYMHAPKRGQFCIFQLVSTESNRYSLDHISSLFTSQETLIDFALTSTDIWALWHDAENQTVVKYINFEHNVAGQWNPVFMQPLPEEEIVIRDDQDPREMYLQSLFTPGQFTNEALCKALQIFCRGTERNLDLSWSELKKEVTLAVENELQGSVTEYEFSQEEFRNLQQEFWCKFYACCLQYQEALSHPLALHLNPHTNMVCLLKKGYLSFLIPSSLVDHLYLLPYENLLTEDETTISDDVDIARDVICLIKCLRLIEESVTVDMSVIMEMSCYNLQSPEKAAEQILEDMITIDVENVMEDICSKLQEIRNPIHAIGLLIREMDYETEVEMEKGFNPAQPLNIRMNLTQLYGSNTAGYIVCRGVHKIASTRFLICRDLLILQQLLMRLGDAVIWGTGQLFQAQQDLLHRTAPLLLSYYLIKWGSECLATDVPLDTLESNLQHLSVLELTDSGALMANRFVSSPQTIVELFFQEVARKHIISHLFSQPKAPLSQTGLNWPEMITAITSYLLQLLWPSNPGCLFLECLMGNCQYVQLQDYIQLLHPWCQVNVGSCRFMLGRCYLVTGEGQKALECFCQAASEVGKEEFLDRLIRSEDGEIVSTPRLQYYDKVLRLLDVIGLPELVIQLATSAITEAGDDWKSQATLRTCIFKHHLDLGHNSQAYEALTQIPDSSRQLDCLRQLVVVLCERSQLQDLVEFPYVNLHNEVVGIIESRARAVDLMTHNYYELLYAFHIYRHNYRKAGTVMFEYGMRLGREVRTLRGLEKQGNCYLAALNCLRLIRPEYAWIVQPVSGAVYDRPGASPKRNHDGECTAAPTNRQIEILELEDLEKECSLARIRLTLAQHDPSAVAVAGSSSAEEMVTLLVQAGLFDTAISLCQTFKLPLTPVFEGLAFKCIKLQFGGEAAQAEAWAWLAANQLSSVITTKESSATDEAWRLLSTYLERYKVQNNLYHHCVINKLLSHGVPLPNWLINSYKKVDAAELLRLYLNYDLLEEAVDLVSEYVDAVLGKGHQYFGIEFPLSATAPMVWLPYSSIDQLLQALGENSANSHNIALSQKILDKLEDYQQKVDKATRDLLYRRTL
active: vorinostat -0.291
inactive: nilotinib 0.014 | [1] -0.025 | dasatinib -0.092 | [2] -0.032 | [3] 0.021 | quisinostat -0.032 | tipifarnib -0.031 | [4] 0.009 | [5] 0.002 | [6] -0.018 | [7] -0.036 | silmitasertib 0.082 | [8] 0.022 | entospletinib 0.009

NELFA (UniProt Q9H3P2)
inactive: nilotinib -0.018 | [1] -0.01 | dasatinib -0.064 | [2] -0.02 | [3] -0.009 | quisinostat -0.007 | tipifarnib 0.024 | [4] 0.03 | [5] 0.048 | [6] -0.014 | [7] -0.057 | silmitasertib -0.004 | [8] 0.008 | entospletinib -0.027
active: vorinostat -0.309

OLA1 (UniProt Q9NTK5)
active: vorinostat -0.31
inactive: nilotinib 0.001 | [1] -0.009 | dasatinib -0.023 | [2] 0.006 | [3] 0.018 | quisinostat -0.008 | tipifarnib 0.018 | [4] 0.022 | [5] -0.006 | [6] 0.025 | [7] 0.03 | silmitasertib 0.041 | [8] 0.004 | entospletinib 0.043

OTUD7B (UniProt Q6GQQ9)
UniProt Q6GQQ9, sequence (Q6GQQ9 whole entry, looked up): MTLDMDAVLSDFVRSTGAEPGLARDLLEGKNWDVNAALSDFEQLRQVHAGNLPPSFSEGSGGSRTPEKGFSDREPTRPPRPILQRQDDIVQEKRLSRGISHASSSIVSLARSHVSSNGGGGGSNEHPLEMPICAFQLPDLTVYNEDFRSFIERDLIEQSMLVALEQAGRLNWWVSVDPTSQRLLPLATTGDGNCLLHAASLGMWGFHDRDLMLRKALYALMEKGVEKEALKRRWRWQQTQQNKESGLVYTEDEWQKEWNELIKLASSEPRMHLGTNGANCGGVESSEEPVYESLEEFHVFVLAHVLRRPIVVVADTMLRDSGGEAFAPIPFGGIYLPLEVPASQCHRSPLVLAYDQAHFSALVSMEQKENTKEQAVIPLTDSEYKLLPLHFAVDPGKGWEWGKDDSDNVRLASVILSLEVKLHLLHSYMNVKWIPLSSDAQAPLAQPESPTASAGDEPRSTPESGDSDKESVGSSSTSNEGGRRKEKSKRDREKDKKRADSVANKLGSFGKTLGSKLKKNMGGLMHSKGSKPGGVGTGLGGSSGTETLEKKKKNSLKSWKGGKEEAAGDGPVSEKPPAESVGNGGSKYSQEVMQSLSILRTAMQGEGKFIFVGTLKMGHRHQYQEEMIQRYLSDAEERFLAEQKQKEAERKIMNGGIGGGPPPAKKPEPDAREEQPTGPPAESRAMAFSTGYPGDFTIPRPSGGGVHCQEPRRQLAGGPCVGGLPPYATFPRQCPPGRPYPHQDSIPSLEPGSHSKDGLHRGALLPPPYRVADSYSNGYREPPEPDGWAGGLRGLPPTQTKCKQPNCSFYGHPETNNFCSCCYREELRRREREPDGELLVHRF
inactive: nilotinib -0.017 | [1] 0.017 | dasatinib 0.005 | [2] 0.03 | [3] 0.027 | quisinostat -0.252 | tipifarnib 0.05 | [4] 0.142 | [5] 0.026 | [6] -0.095 | [7] 0.044 | silmitasertib -0.038 | [8] 0.194 | entospletinib -0.04
active: vorinostat 0.331

PAN2 isoform 2 (UniProt Q504Q3)
inactive: nilotinib 0.072 | [1] 0.013 | dasatinib -0.012 | [2] 0.046 | [3] 0.079 | quisinostat -0.036 | tipifarnib -0.049 | [4] 0.056 | [5] 0.02 | [6] -0.028 | [7] 0.11 | vorinostat -0.097 | silmitasertib 0.038 | [8] -0.056 | entospletinib 0.038

NUMB (UniProt P49757)
inactive: nilotinib -0.03 | [1] -0.024 | dasatinib -0.072 | [2] -0.008 | [3] 0.001 | quisinostat -0.02 | tipifarnib 0.001 | [4] -0.029 | [5] -0.026 | [6] 0.003 | [7] 0 | silmitasertib -0.014 | [8] -0.066 | entospletinib 0
active: vorinostat -0.315

OGFR (UniProt Q9NZT2)
UniProt Q9NZT2, sequence (Q9NZT2 whole entry, looked up): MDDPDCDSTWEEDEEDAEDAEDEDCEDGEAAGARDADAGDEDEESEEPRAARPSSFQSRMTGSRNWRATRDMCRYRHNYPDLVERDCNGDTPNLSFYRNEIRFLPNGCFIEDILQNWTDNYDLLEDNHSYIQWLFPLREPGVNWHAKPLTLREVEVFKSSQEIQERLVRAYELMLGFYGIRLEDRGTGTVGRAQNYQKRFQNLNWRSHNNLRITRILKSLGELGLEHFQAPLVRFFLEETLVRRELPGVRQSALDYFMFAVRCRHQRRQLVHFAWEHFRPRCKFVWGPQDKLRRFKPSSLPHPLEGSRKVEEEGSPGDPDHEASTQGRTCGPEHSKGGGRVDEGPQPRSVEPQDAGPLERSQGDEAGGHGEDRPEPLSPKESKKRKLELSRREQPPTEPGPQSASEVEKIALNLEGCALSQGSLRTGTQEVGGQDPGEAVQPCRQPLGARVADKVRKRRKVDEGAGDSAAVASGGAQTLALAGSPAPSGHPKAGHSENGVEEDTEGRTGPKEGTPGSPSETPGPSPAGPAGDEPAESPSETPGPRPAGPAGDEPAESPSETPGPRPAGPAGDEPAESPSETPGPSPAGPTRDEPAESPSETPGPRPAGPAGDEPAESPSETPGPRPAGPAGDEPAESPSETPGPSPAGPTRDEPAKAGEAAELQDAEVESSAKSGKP
inactive: nilotinib -0.016 | [1] 0.021 | dasatinib -0.022 | [2] -0.005 | [3] 0.042 | quisinostat -0.004 | tipifarnib 0.04 | [4] 0.02 | [5] -0.001 | [6] 0.028 | [7] -0.036 | silmitasertib 0.02 | [8] -0.018 | entospletinib -0.061
active: vorinostat -0.285

N4BP2 (UniProt Q86UW6)
inactive: nilotinib 0.026 | [1] 0.036 | dasatinib -0.024 | [2] -0.043 | [3] 0.061 | quisinostat -0.001 | tipifarnib -0.061 | [4] 0.037 | [5] -0.018 | [6] -0.048 | [7] -0.075 | silmitasertib -0.004 | [8] -0.001 | entospletinib -0.029
active: vorinostat -0.369

MRPL51 (UniProt Q4U2R6)
active: quisinostat 0.27
inactive: nilotinib -0.029 | [1] -0.006 | dasatinib -0.056 | [2] -0.054 | [3] -0.055 | tipifarnib -0.003 | [4] 0.055 | [5] -0.003 | [6] 0.024 | [7] -0.03 | vorinostat -0.067 | silmitasertib -0.054 | [8] 0.121 | entospletinib 0.003

NDC1 (UniProt Q9BTX1)
inactive: nilotinib -0.019 | [1] -0.006 | dasatinib -0.071 | [2] -0.018 | [3] 0.052 | quisinostat -0.03 | tipifarnib 0.009 | [4] 0 | [5] -0.01 | [6] -0.028 | [7] 0.013 | vorinostat -0.134 | silmitasertib -0.016 | [8] -0.012 | entospletinib -0.016
